Experimental data: PubChem BioAssay (NCATS)
Inconclusive results are not listed. Where a call stands in place of a potency, no number is given. Activity calls are given as the source filed them. The call rests on the fitted dose curve; in most records, active means well fitted curve in the direction sought with a large enough effect; inconclusive means small, poorly fitted or top-dose-only effect, or another doubt; inactive means no such curve, though single readings can be large; an effect the other way counts as inactive or inconclusive.

How the values were obtained:
[1] = target: Nuclear receptor ROR-gamma (Homo sapiens) (UniProt P51449); experiment: qHTS assay for small molecule antagonists of the retinoid-related orphan receptor gamma (ROR-gamma) signaling pathway (AID 651802); further: nearly all actives have a fitted effect of over 60% in size; further: potency means the concentration at half of the fitted maximal effect
Sequence of Nuclear receptor ROR-gamma (Homo sapiens) (P51449 whole entry, looked up): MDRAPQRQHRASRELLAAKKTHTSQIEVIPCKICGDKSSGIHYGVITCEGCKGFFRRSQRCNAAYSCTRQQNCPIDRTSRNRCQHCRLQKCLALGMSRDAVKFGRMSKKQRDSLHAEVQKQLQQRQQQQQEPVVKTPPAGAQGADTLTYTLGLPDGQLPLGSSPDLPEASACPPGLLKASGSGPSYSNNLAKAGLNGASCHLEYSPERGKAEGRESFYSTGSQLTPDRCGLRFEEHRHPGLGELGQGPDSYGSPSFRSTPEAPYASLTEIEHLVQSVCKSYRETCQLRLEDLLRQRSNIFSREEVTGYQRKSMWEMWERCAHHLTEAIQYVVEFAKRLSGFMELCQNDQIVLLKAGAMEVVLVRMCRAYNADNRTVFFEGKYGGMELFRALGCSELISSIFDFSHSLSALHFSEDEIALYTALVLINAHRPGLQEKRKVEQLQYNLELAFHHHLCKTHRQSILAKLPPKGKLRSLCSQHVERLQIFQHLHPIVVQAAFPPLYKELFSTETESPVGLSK
Procedure, shortened: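 Doxycycline-induced reporter activity in engineered CHO cells (TET-inducible ROR, RORE-LUC) was measured by luminescence after 16hr compound exposure at 37C.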

[2] = target: Arylsulfatase A (Homo sapiens) (UniProt P15289); experiment: qHTS screen for enhancers of Arylsulfatase A (ASA1): LOPAC Validation Assay (AID 720538)
Sequence of Arylsulfatase A (Homo sapiens) (P15289 whole entry, looked up): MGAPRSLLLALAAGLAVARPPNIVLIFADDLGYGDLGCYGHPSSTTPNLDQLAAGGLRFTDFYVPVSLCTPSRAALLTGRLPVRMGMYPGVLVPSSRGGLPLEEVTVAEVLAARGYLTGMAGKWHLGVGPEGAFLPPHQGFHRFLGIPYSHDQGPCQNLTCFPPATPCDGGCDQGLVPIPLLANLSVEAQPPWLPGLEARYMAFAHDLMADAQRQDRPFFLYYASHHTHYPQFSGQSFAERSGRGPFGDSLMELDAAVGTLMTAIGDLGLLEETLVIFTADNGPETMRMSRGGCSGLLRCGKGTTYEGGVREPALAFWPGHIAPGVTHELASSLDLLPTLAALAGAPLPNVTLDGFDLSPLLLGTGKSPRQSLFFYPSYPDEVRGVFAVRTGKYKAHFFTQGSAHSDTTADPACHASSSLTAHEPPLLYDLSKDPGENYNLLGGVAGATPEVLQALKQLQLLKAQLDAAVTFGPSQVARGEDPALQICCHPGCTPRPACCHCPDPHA
Procedure, shortened: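 Cell-based enhancement test: residual ASA activity in SV40-transformed I179S patient fibroblasts is measured by pNCS turnover (0.5mM final, 14h, room temperature) following 48h compound incubation; higher fluorescence indicates activation.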

[3] = qHTS for compounds that reverse cellular toxicity of Amyloid beta (A-beta) peptide in yeast: LOPAC Validation Assay (AID 720559)
Procedure, shortened: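 Here, A-beta-toxic yeast grow with test compounds at 30 C for 48 hr before optical density at 600 nm is recorded; data are normalized against DMSO and the FeCl3-clioquinol control.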

[4] = qHTS for Activators of Parkin Expression: LOPAC Validation Assay (NLuc Reporter) (AID 720572)
Procedure, shortened: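 Compound effects on Parkin promoter activity were measured as NanoLuc luminescence after 24 h at 37 C. The neuronal reporter line also carried FLuc, which was read first. LOPAC compounds were tested at 7 concentrations, with normalization to DMSO (0%) and positive control (100%).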

[5] = qHTS for Activators of Parkin Expression: LOPAC Validation Assay (FLuc Reporter) (AID 720573)
Procedure, shortened: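 Readout is FLuc luminescence from neuronal reporter cells (Parkin promoter, FLuc plus NLuc) after 24 h compound exposure in dose response. Values normalized to neutral DMSO and positive-control compounds.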

[6] = target: Tyrosine-protein kinase Yes (Homo sapiens) (UniProt P07947); experiment: qHTS for small molecule inhibitors of Yes1 kinase: Primary Screen (AID 686947); further: nearly all actives have a fitted effect of over 60% in size
Sequence of Tyrosine-protein kinase Yes (Homo sapiens) (P07947 whole entry, looked up): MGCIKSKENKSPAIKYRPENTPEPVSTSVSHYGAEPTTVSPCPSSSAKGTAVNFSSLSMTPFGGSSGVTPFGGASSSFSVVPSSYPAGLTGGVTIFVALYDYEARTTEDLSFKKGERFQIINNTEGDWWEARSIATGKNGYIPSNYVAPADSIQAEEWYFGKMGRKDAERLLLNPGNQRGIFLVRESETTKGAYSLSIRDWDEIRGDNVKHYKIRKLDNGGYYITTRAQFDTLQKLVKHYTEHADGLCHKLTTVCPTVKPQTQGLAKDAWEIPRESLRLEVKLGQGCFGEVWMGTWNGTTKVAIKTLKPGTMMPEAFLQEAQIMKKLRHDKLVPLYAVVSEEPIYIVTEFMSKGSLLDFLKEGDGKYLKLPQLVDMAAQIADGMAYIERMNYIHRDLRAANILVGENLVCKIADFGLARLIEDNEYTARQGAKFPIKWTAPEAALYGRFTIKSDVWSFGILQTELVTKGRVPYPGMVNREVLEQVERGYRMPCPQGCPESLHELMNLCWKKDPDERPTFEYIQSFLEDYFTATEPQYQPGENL
Procedure, shortened: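 In this qHTS format, inhibition is expressed relative to DMSO controls with enzyme (maximum) and without enzyme (minimum). The 60 min room-temperature reaction uses 0.1 mM ATP, with ADP detected by luminescence.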

[7] = qHTS for small molecule inhibitors of Yes1 kinase: Counter Assay (AID 686950);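 further: no kinase present so only ADP-Glo detection of a fixed ADP amount is tested; luminescence from ADP-Glo reporting ADP in a fixed ATP and ADP mixture; series mostly up to about 77 µM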
Procedure, shortened: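 ADP-Glo luminescence read after a 60 min room-temperature incubation of compound with an ATP/ADP mix (0.08 mM/0.02 mM) and no kinase, following a 20 min compound preincubation. Signal scaled between ATP+ADP (max) and 0.1 mM ATP-only (min) wells; Tris pH 7.5, Mg2+, DTT.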

[8] = qHTS for Inhibitors of Ubiquitin-specific Protease USP2a Using CHOP2 as the Reporter: K633 Counterscreen (AID 652168); further: series mostly up to about 57 µM
Procedure, shortened: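 Detection-system control: fluorescence of K48-linked DiUb-4IQF substrate (100 nM as added) tracked over time, Ex 525/Em 598, with pinned compounds and no enzyme, in pH 8 Tris buffer containing beta-mercaptoethanol and 0.05% Chaps.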

[9] = qHTS for Inhibitors of Ubiquitin-specific Protease USP2a Using CHOP2 as the Reporter: Cytotox Assay (AID 652170);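 further: HCT116 human colon cancer cells at 600 per well; series mostly up to about 46 µM; nearly all actives have a fitted effect of over 70% in size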
Procedure, shortened: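 Cytotoxicity read as ATP luminescence (CellTiter-Glo) after 72 hr compound treatment at 37 deg C. Cells: HCT116, 600/well in DMEM plus 10% FBS. Normalization between DMSO-treated cells and cell-free wells.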

[10] = target: Ubiquitin carboxyl-terminal hydrolase 2 (Homo sapiens) (UniProt O75604); experiment: qHTS for Inhibitors of Ubiquitin-specific Protease USP2a Using CHOP2 as the Reporter: K484 Substrate (AID 652173);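 further: cleavage of internally quenched K48 di-ubiquitin substrate measured as rising fluorescence over time; nearly all actives have a fitted effect of over 70% in size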
Sequence of Ubiquitin carboxyl-terminal hydrolase 2 (Homo sapiens) (O75604 whole entry, looked up): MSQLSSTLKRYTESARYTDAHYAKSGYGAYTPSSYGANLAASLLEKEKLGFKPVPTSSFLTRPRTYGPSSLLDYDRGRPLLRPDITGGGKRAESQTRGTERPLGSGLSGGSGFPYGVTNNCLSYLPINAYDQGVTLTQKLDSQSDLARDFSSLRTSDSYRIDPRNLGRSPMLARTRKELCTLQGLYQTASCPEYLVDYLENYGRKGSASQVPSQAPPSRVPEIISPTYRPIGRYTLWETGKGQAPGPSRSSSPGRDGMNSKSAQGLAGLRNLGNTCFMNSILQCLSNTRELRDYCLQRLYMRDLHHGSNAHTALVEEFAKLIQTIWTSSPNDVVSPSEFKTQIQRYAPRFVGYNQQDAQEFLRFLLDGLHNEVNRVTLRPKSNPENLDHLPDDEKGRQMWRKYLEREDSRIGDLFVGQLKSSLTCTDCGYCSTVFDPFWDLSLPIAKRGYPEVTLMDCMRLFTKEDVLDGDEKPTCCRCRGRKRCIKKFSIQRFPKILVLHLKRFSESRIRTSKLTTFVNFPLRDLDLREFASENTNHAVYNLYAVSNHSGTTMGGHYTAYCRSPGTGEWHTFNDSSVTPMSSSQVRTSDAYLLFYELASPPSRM
Procedure, shortened: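 Kinetic fluorescence (Ex 525/Em 598) tracked cleavage of an internally quenched K48 di-ubiquitin substrate, added as a 100 nM solution. The enzyme was added as a 5 nM USP2 solution before compound pinning, with no-enzyme controls. Buffer: Tris pH 8, beta-mercaptoethanol, CHAPS.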

For `Cc1c(O)cccc1C(=O)N[C@@H](CSc1ccccc1)[C@H](O)CN1C[C@H]2CCCC[C@H]2C[C@H]1C(=O)NC(C)(C)C`, the Potency [1] was 8.41 µM (active).

For `NCCNCCNCCNCCN`, the Potency [1] was “inactive”.

With `CCCn1cnc2c1c(=O)n(CCCCC(C)=O)c(=O)n2C` the Potency [2] was “inactive”, the outcome [3] was “inactive” and the Potency [4] was “inactive”. For the same molecule, the outcome [5] was “inactive”.

In the case of `Oc1cn2c(n1)Nc1ccc(Cl)c(Cl)c1C2`, the outcome [6] is reported as “inactive” and the outcome [7] is reported as “inactive”.

In the case of `CC(C(O)c1ccc(O)cc1)N1CCC(Cc2ccccc2)CC1` (centres undefined), the Potency [2] is reported as “inactive”, the outcome [3] is reported as “inactive” and the Potency [4] is reported as “inactive”. The outcome [5] was “inactive”.

For `[Cl][In]([Cl])[Cl]`, the Potency [1] was “inactive”.

With `CCN(CC)CCNC(=O)c1c(C)[nH]c(/C=C2\C(=O)Nc3ccc(F)cc32)c1C` the outcome [7] was “inactive”.

In the case of `CC[C@H]1CN2CCc3cc(OC)c(OC)cc3[C@@H]2C[C@@H]1C[C@H]1NCCc2cc(OC)c(OC)cc21`, the Potency [2] is reported as “inactive”, the outcome [3] is reported as “inactive” and the Potency [4] is reported as “inactive”.

For `Cc1cc(CC(=O)O)n(C)c1C(=O)c1ccc(Cl)cc1`, the Potency [1] was “inactive”.

For `CSc1ccc2c(c1)C(N1CCN(C)CC1)Cc1ccccc1S2` (centres undefined), the Potency [2] was “inactive”, the outcome [3] was “inactive” and the Potency [4] was “inactive”. For the same molecule, the outcome [5] was “inactive”.

With `CCCCCCCCCCCCOS(=O)(=O)O` the Potency [1] was “inactive”.

With `NC(=O)c1ncn([C@@H]2O[C@H](CO)[C@@H](O)[C@H]2O)c1N` the outcome [6] was “inactive” and the outcome [7] was “inactive”.

For `CCCCOC(=O)c1ccc(O)cc1`, the Potency [1] was “inactive”.

For `Nc1cc(=O)[nH]c(N)n1`, the Potency [2] was “inactive”, the outcome [3] was “inactive” and the Potency [4] was “inactive”. The outcome [5] was “inactive”.

For `COC(=O)C1=C(C)NC(C)=C(C(=O)OC)C1c1ccccc1[N+](=O)[O-]`, the Potency [2] was “inactive” and the outcome [3] was “inactive”.

For `CC1=C(/C=C/C(C)=C/C=C/C(C)=C/C(=O)O)C(C)(C)CCC1`, the Potency [2] was “inactive”, the outcome [3] was “inactive” and the Potency [4] was “inactive”.

For `O=C1Nc2ccc(Cl)cc2[C@@](C#CC2CC2)(C(F)(F)F)O1`, the outcome [6] was “inactive” and the outcome [7] was “inactive”.

With `CC1(C)[C@@H]2CC[C@@]1(C)C(=O)C2` the Potency [1] was “inactive”.

For `Cc1cc(N)c2ccccc2[n+]1CCCCCCCCCC[n+]1c(C)cc(N)c2ccccc21`, the Potency [2] was “inactive”, the outcome [3] was “inactive” and the Potency [4] was “inactive”. The outcome [5] was “inactive”.

In the case of `CC(C)(C(=O)O)c1ccc(C(O)CCCN2CCC(C(O)(c3ccccc3)c3ccccc3)CC2)cc1` (centres undefined), the Potency [2] is reported as “inactive”, the outcome [3] is reported as “inactive” and the Potency [4] is reported as “inactive”. The outcome [5] was “inactive”.

For `Cc1cc2nc3c(=O)[nH]c(=O)nc-3n(C[C@H](O)[C@H](O)[C@H](O)CO)c2cc1C`, the Potency [1] was “inactive”.

With `CC(=O)O[C@@]12CO[C@@H]1C[C@H](O)[C@@]1(C)C(=O)[C@H](O)C3=C(C)[C@@H](OC(=O)[C@H](O)[C@@H](NC(=O)OC(C)(C)C)c4ccccc4)C[C@@](O)([C@@H](OC(=O)c4ccccc4)[C@H]21)C3(C)C` the outcome [6] was “inactive” and the outcome [7] was “inactive”.

With `NCCNCCNCCN` the Potency [1] was “inactive”.

For `C[C@](N)(Cc1ccc(O)cc1)C(=O)O`, the Potency [2] was “inactive”.

In the case of `NC(N)=NCCC[C@H](N)C(=O)O`, the Potency [2] is reported as “inactive”, the outcome [3] is reported as “inactive” and the Potency [4] is reported as “inactive”. The outcome [5] was “inactive”.

With `CN(C)CCOC(C)(c1ccccc1)c1ccccn1` (centres undefined) the Potency [2] was “inactive”.

For `CN(C)CCCN1c2ccccc2CCc2ccccc21`, the Potency [2] was “inactive”, the outcome [3] was “inactive” and the Potency [4] was “inactive”. For the same molecule, the outcome [5] was “inactive”.

In the case of `COc1ccccc1O`, the Potency [1] is reported as “inactive”.

For `Nc1ccc(S(=O)(=O)Nc2nccs2)cc1`, the outcome [8] was “inactive”, the outcome [9] was “inactive” and the outcome [10] was “inactive”.

For `O=C1O[C@H]([C@@H](O)CO)C(O)=C1O`, the Potency [1] was “inactive”.

In the case of `CC(C)NC[C@H](O)c1ccc(O)c(O)c1`, the Potency [2] is reported as “inactive”, the outcome [3] is reported as “inactive” and the Potency [4] is reported as “inactive”. The outcome [5] was “inactive”.

With `CC12CCC(CC1)C(C)(C)O2` the Potency [1] was “inactive”.

With `CC(CN1c2ccccc2Sc2ccccc21)N(C)C` (centres undefined) the Potency [2] was “inactive”, the outcome [3] was “inactive” and the Potency [4] was “inactive”. For the same molecule, the outcome [5] was “inactive”.
